The whole screen tested about 150,000 compounds, of which about 540 (0.36%) showed an effect of 50% or more. This is one part of a sample in which strong results are shown more often than they occur.

In the assay the test system is Plasmodium falciparum. Kind of assay: Primary screen in NF54 nanoGlo assay, in single point, at 2uM, 72h; a lower Z score goes with more inhibition. Format: functional, Erythrocyte. The settings on record: timepoint 72 hour.
On to `Cc1ccc(NC(=O)Cn2ccc3ccc(-c4nnc(C)o4)cc32)cc1`, for which the “% Inhibition” value stood at -3% and the Z score was 0.31.

With `COc1ccc2cc3n(c2c1)C[C@@](C)(C(=O)NC1CCCC1)N(Cc1ccc(F)cc1)C3=O`, the “% Inhibition” value was 73% and the Z score was -1.23.

On to `CCCC1CCC(OC(=O)c2ccc(C(=O)OC3CCC(CCC)CC3)nc2)CC1` (centres undefined), for which the “% Inhibition” value is listed as 74% and the Z score is -10.02.

As for `c1[nH]nnc1CCN1CCOC[C@@H]1CC1CCOCC1`, the “% Inhibition” value stood at 5% and the Z score is listed as -1.02.

With `Cc1ccc(S(=O)(=O)N(CC(=O)N[C@@H]2C[C@H]3CC[C@@H]2C3)c2cccc(Br)c2)cc1`, the “% Inhibition” value is on record as -15% and the Z score was 2.16.

For the compound `c1ccc2[nH]c(C3CCN(c4nn5cnnc5c5ccccc45)CC3)nc2c1`, the “% Inhibition” value was -15% and the Z score is given as 2.33.

Regarding `Cc1nn(-c2nc3ccccc3[nH]2)c(O)c1CCC(C)C`, the “% Inhibition” value was 95% and the Z score was -12.21.

`CCc1cccc(NC(=O)N2CCN(C3=CC4=NC[C@H](C)N4C=N3)CC2)c1`: the “% Inhibition” value was 58% and the Z score was -5.02.

On to `CC(NCCn1cccn1)C(=O)N1c2ccccc2CC1C` (centres undefined), for which the “% Inhibition” value was found to be 62% and the Z score is 1.55.

On to `Fc1ccc(Cc2nnc3n2CCCC3)cc1`, for which the “% Inhibition” value is given as 3% and the Z score turned out to be -0.52.

`COc1ccc(CN(Cc2ccncc2)CC2CCN(C3CCN(C)CC3)CC2)c(F)c1`: the “% Inhibition” value is recorded as 88% and the Z score was -10.13.

As for `NC1CC(c2cc(NCc3cccnc3)nc(C3CC3)n2)C1` (centres undefined), the “% Inhibition” value is on record as 15% and the Z score is on record as -2.04.

For the compound `O=C(Nc1ccc2c(c1)OCO2)c1ccc(=O)n(Cc2ccc(Cl)cc2)c1`, the “% Inhibition” value was -15% and the Z score is listed as 1.88.

Turning to `O=C(Nc1ccc(Br)cn1)c1ccc(-c2ccc(Cl)c(Cl)c2)o1`, the “% Inhibition” value came to 31% and the Z score is given as -3.51.

On to `Cc1cc(C)n(Cc2c(C(=O)NCc3ccc(N(C)C)cc3)noc2C)n1`, for which the “% Inhibition” value is on record as -13% and the Z score came out at 1.35.

As for `CCC(C(=O)Nc1ccc2c(c1)CN(CCc1ccc(OC)c(OC)c1)C(=O)C(C)O2)c1ccccc1` (centres undefined), the “% Inhibition” value turned out to be 91% and the Z score was -17.08.

Take `O=C(CCn1nc2ccccn2c1=O)Nc1cnccc1Nc1ccc(F)cc1`: the “% Inhibition” value is on record as -25% and the Z score is listed as 4.76.

On to `O=C(NC1CC1c1ccc(F)cc1)N1CCN(c2ccccc2O)CC1` (centres undefined), for which the “% Inhibition” value is on record as -7% and the Z score was determined as 1.5.

Consider `COC(C)[C@H](C)NCC(C)c1ccccc1` (some centres undefined), for which the “% Inhibition” value worked out at 73% and the Z score is 1.55.

As for `CC(C)(C)c1cc(NC(=O)CCCc2ccccc2)n([C@H]2CCS(=O)(=O)C2)n1`, the “% Inhibition” value is -2% and the Z score is given as 0.38.

Consider `O[C@@H](CN1CCC(c2ccn[nH]2)CC1)C(F)(F)F`, for which the “% Inhibition” value is 27% and the Z score is recorded as -3.09.

For `CCCN1CCN(C(=O)c2ccnc(N3CCN[C@H](c4ccccc4)C3)c2)CC1`, the “% Inhibition” value stood at -13% and the Z score is 1.36.

For `COc1ccc(-c2n[nH]c3c2[C@@H](c2ccc(OCc4ccccc4F)cc2)CC(=O)O3)cc1`, the “% Inhibition” value was -7% and the Z score is recorded as 1.23.

Regarding `Cc1cc(N2CCC[C@H](CNC(=O)CN3CCOCC3)C2)nc2cc(F)ccc12`, the “% Inhibition” value was -15% and the Z score was 1.9.

For the compound `CC(C)n1ncc2c1CC(NC(=O)CCC1CCCO1)CC2` (centres undefined), the “% Inhibition” value is -3% and the Z score was determined as 0.62.

`O=C(c1n[nH]c2c1CCc1ccccc1-2)N1CCCCCC1`: the “% Inhibition” value turned out to be -15% and the Z score is on record as 1.3.

As for `COc1ccnc(-c2ccc(F)c3cccnc23)c1`, the “% Inhibition” value is listed as -4% and the Z score is given as 0.58.

Regarding `O=c1nc2n(nc1-c1ccc(F)cc1)C1(CCCC1)Nc1ccccc1-2`, the “% Inhibition” value is listed as -9% and the Z score is recorded as 0.98.

For the compound `CCn1ccc(C(=O)N2CC(N(Cc3cccnc3)S(C)(=O)=O)C2)n1`, the “% Inhibition” value was -4% and the Z score is 0.78.

Regarding `C[C@@H](NCCCn1ccnc1)c1ccc(Cl)cc1`, the “% Inhibition” value was -4% and the Z score stood at 0.5.

Take `N#CC(c1nc2ccccc2s1)c1nc2ccccc2s1`: the “% Inhibition” value came to 60% and the Z score is given as 0.46.

Regarding `CCN(CC)c1nc2cc(C(=O)NCc3ccc(C)cc3)ccc2c(=O)n1Cc1ccccc1`, the “% Inhibition” value was 5% and the Z score came to -0.78.

As for `Cc1cccc(OCC(=O)Nc2cc(-c3noc(C)n3)sc2C)c1`, the “% Inhibition” value was -14% and the Z score was found to be 2.32.

For `Cc1ncc2ncccc2c1Br`, the “% Inhibition” value was -4% and the Z score is given as 0.8.

Consider `CCc1nc2c(C(=O)N3CCOc4c(C)cc(C)cc43)ccnc2[nH]1`, for which the “% Inhibition” value was 71% and the Z score was -10.67.

With `Cc1cc2c(=O)c(C(=O)c3ccncc3)cn(CC(=O)NC3CCCCC3)c2cc1F`, the “% Inhibition” value is listed as -1% and the Z score was 0.12.

For `Cc1ccc(C(=O)N2CCCC[C@H]2c2nnc(-c3ccncc3)[nH]2)cn1`, the “% Inhibition” value worked out at -12% and the Z score is recorded as 2.36.

Take `CCOc1cccc2[nH]cc(CC(=O)N[C@H](c3nccn3C)C3CC3)c12`: the “% Inhibition” value is 7% and the Z score was -0.9.

On to `C[C@@H](c1ccccc1)n1c(NC(=O)c2ccc(Cl)cc2)c(S(=O)(=O)c2ccccc2)c2nc3ccccc3nc21`, for which the “% Inhibition” value was -15% and the Z score was 1.3.

As for `Cc1noc2ncnc(N3CCCC3CC(O)c3cnn(C)c3)c12` (centres undefined), the “% Inhibition” value is 4% and the Z score was -0.69.

`COc1cccc(-c2nsc(C(=O)NCc3cccs3)c2N)c1`: the “% Inhibition” value is recorded as 18% and the Z score is on record as -2.8.

For `Cc1cccc(Cl)c1C(=O)NC(C1CCNCC1)[C@H]1C[C@H](O)C1` (some centres undefined), the “% Inhibition” value is -9% and the Z score is recorded as 1.88.

Regarding `CC(C)NC[C@H](O)Cn1c(-c2ccccc2)ccc1-c1ccccc1`, the “% Inhibition” value is on record as 8% and the Z score is listed as -1.24.

As to `CCn1c(N)c(-c2nc3ccccc3[nH]2)c(=O)c2ccccc21`, the “% Inhibition” value is -1% and the Z score is 0.15.

For the origin of these results see ChEMBL document CHEMBL4888484, “Replenishing the malaria drug discovery pipeline: Screening and hit evaluation of the MMV Hit Generation Library 1 (HGL1) against asexual blood stage Plasmodium falciparum ,using a nano luciferase reporter read-out” (2022).
